Reference: publication PMC4552634, “A New Set of Chemical Starting Points with Plasmodium falciparum Transmission-Blocking Potential for Antimalarial Drug Discovery” (PLoS ONE, 2015)
Hit rate of the full screen: of about 13,000 compounds, about 3,200 (25%) showed an effect of 50% or more. The list shows a part of the results.

These compounds were tested on P. falciparum stage V gametocytes. Details: 48 h, 5 µM; inhibitor.
Parameters: BacTiter-Glo ATP luminescence viability of purified stage V gametocytes in 384-well plates, per cent inhibition versus DMSO

| SMILES | % Inhibition [%] |
| --- | --- |
| CN1CCN(CCCN(Cc2ccc(-c3ccc(CNCCc4ccccc4)cc3)cc2)C(=O)c2cccs2)CC1 [TCMDC-140752] | 86.87 |
| Nc1nc(N)c2c(ccc3c2ccn3C2C=CCCC2)n1 (stereo not drawn) [TCMDC-137861] | 26.32 |
| CC1CCN(c2nc(C(=O)Nc3ccc(F)cc3C(F)(F)F)c(C(C)C)s2)CC1 [TCMDC-134661] | -14.15 |
| NC1=NC(c2ccccc2)(c2ccccc2)C(=O)N1Cc1ccccc1Br [TCMDC-136813] | -33.84 |
| CCc1cn2c3c(cc(C(=O)N[C@@H](Cc4cccc(Cl)c4)[C@H](O)CNC4CCOCC4)cc13)N(C)S(=O)(=O)CC2 [TCMDC-135650] | 67.17 |
| CCc1ccc(NC(=O)c2ccc(CN3CCCN(CCC(C)C)CC3)cc2)cc1 [TCMDC-136448] | -6.236 |
| Cn1c(NCc2cc(F)cc3c2OCOC3)nc2cc(Nc3ccnc(Nc4cccc(CS(C)(=O)=O)c4)n3)ccc21 [TCMDC-134151] | -2.358 |
| CN(CCN)Cc1cccc(-c2cccc(-c3nc4ccc(F)cc4[nH]3)c2)c1 [TCMDC-132822] | 48.31 |
| O=C(NCCCN1CCCCC1)c1ccc(Nc2nccc(Nc3ccc(Oc4ccccc4)cc3)n2)cc1 [TCMDC-138609] | -10.89 |
| COc1ccccc1C1CC(c2ccccc2)=NN1C(=O)c1ccco1 (stereo not drawn) [TCMDC-124921] | 5.682 |
| Cc1ccccc1CN1CCCN(Cc2ccc(C(=O)Nc3ccc(C(C)(C)C)cc3)cc2)CC1 [TCMDC-136429] | -4.144 |
| Cc1[nH]c2ccccc2c(=O)c1-c1ccc(Cl)cc1 [TCMDC-137172] | 25.44 |
| Nc1nc(N)c2c(Sc3ccccc3)cccc2n1 [TCMDC-131943] | 8.754 |
| FC(F)(F)c1cccc(CCNc2nccc(NCc3ccc(Cl)cc3Cl)n2)c1 [TCMDC-135111] | 42.21 |
| COc1cccc(-c2cc(C(=O)Nc3ccc4nc(-c5ccccc5)[nH]c4c3)[nH]n2)c1 [TCMDC-134319] | 8.642 |
| COc1ccc(CNC(=O)C2Cc3ccccc3CN2Cc2ccc3ccccc3c2)cc1 (stereo not drawn) [TCMDC-141565] | -15.29 |
| N#Cc1ccc(C2CCN(CC[C@H](N)Cc3ccc(Cl)s3)CC2)cc1 [TCMDC-132358] | 63.71 |
| CN1CCC(NCc2ccc(S(=O)(=O)Nc3ccc(Oc4cccc(Cl)c4)cc3)cc2)CC1 [TCMDC-136201] | 14.91 |
| Cc1ccc(C)c(Cn2c(N3CCC(C(=O)NCc4cccs4)CC3)nc3ccccc32)c1 [TCMDC-124399] | -1.754 |
| CC(C)(C)c1ccc(NC(=O)c2ccc(CN3CCCN(Cc4ccc(F)cc4)CC3)cc2)cc1 [TCMDC-136435] | -15.47 |
| O=C(NCCN1CCC(c2ccncc2)CC1)c1ccc(Nc2nccc(Nc3ccc(Oc4ccccc4)cc3)n2)cc1 [TCMDC-138610] | -43.68 |
| COc1ccccc1CCNc1ncnc2c1[nH]c1ccc(F)cc12 [TCMDC-124556] | 39.14 |
| CC(=O)N/N=C/[C@H](CCc1ccccc1)NC(=O)[C@H](CC(C)C)NC(=O)c1cccc(OCCN2CCOCC2)c1 [TCMDC-135972] | 30.82 |
| CCOc1cc(C)ccc1C1CCN(CCN2CCC(CNC(=O)c3ccc(-c4ccc(C(F)(F)F)cc4)cc3)CC2)CC1 [TCMDC-138805] | 96.77 |

| SMILES | % Inhibition [%] |
| --- | --- |
| O=C(Cc1cnc[nH]1)Nc1ccc(-c2ccc(-c3nc4ccc(F)cc4[nH]3)cc2)cc1 [TCMDC-136781] | -5.638 |
| CCCCN(CCCC)CCNC(=O)c1ccc(-c2nc3ccc(Cl)cc3[nH]2)c(OCC)c1 [TCMDC-140909] | -44.96 |
| COc1ccccc1CNC(=O)CCn1c(=O)[nH]c2ccsc2c1=O [TCMDC-123587] | 30.03 |
| N#Cc1ccc(-c2ccc(C(=O)Nc3ccc4c(c3)CCN(C3CCC3)CC4)nc2)cc1 [TCMDC-136032] | 15.17 |
| CC1(C)N=C(N)N=C(N)N1OCc1cccc2c1ccc1ccccc12 [TCMDC-131327] | 39.55 |
| CNC(=O)c1ccccc1Nc1nc(Nc2ccc(C(=O)O)cc2)ncc1Cl [TCMDC-133803] | -5.909 |
| FC(F)(F)c1ccc2[nH]c(-c3cccc(-c4ccc(CNCCN5CCNCC5)cc4)c3)nc2c1 [TCMDC-132872] | 109.9 |
| Cc1ccc(O)cc1Nc1ccnc2cc(-c3csc(CN(C)CCN(C)C)n3)ccc12 [TCMDC-138458] | 49.52 |
| O=C(Nc1ccccc1)N(Cc1ccc(-c2cccc(CNCc3ccc4c(c3)OCO4)c2)cc1)C1CCN(Cc2ccccc2)CC1 [TCMDC-140603] | 101.1 |
| CC(=O)Nc1ccc(-c2nc3ccc(-c4nc5ccc(NC(C)=O)cc5[nH]4)cc3[nH]2)cc1 [TCMDC-125761] | 0.4612 |
| c1ccc2cc3c(Nc4ccc(N5CCCCC5)cc4)ccnc3cc2c1 [TCMDC-123505] | -37.48 |
| Cc1ccc(C)c(NC(=O)Nc2ccc(C)c(-c3ccc(C(=O)Nc4ccncc4)cc3)c2)c1 [TCMDC-133703] | -9.34 |
| CCCN1CCN(CCCNc2c3ccccc3nc3ccccc23)CC1 [TCMDC-137478] | 97.73 |
| COc1ccc(NS(=O)(=O)c2cc(NC(=O)Cn3ccccc3=O)ccc2N2CCCCC2)cc1 [TCMDC-124874] | 16.03 |
| CCCCCCCCCCN1C(=O)C2C(CCCCNC(C)=O)NC3(C(=O)N(Cc4ccc(C(C)(C)C)cc4)c4ccccc43)C2C1=O (stereo not drawn) [TCMDC-139772] | 47.42 |
| CCN(CCCN1CCCCC1)c1cc(C)nc(Nc2cc(F)cc(F)c2)n1 [TCMDC-132450] | 49.02 |
| CS(=O)(=O)c1ccc(CNCc2ccc(-c3cccc(-c4nc5ccccc5[nH]4)c3)cc2)cc1.O=C(O)C(F)(F)F [TCMDC-132557] | -11.29 |
| CNC(=O)c1cnc(Nc2ccc(OCC(O)CN(C)C)cc2)nc1Nc1cccc([N+](=O)[O-])c1 (stereo not drawn) [TCMDC-141392] | 55.28 |
| CN(C)C(CNC(=O)c1cc(-c2ccncc2)c(-c2ccc(NC(=O)Nc3ccccc3)cc2)o1)c1ccccc1 (stereo not drawn) [TCMDC-135763] | 0.5152 |
| Cc1nnc(-c2ccc3ccccc3c2)c2cn(-c3cccc([N+](=O)[O-])c3)nc12 [TCMDC-138592] | 4.043 |
| CCCCCN1CCCN(Cc2cccc(NC(=O)c3ccc4ccccc4c3)c2)CC1 [TCMDC-141854] | -83.26 |
| Cc1cc(C(=O)Nc2ccc(-c3nc4ccccc4[nH]3)cc2)ccc1[N+](=O)[O-] [TCMDC-123604] | 62.44 |
| Cc1cc(=O)c(-c2ccc(OCc3ccc(Cl)cc3)cc2)c(C)[nH]1 [TCMDC-137399] | 24.98 |
| O=C(Nc1cccc(-c2cccc(-c3nc4ccc(C(F)(F)F)cc4[nH]3)c2)c1)c1cccnc1 [TCMDC-136925] | -23.9 |

| SMILES | % Inhibition [%] |
| --- | --- |
| CC(C)NCc1ccc(-c2cccc(CN3CCC(c4ccccc4)CC3)c2)c(C(=O)NCC2CCCCC2)c1 [TCMDC-134701] | 29.45 |
| COc1cccc(C(=O)Nc2ccc(Oc3ccc(Cl)cc3)cc2)c1 [TCMDC-123807] | -8.512 |
| O=C(NCc1ccc(Cl)cc1)c1ccc(C(=O)NCC2CCCN2CC2CCCCC2)cc1 (stereo not drawn) [TCMDC-136754] | -3.385 |
| Cc1nc2nc(N)nc(N)c2c(C)c1Cc1c(Cl)cccc1Cl [TCMDC-137638] | 65.23 |
| O=C(N[C@@H](Cc1ccccc1)C(=O)NCc1cccc(C(F)(F)F)c1)c1ccc(O)c(-c2ccc(Cl)c(Cl)c2)c1 [TCMDC-140833] | 12.7 |
| COc1ccc(NC(=O)/C=C/c2ccccc2Cl)cc1OCCN1CCC(N2CCCCC2)CC1 [TCMDC-140698] | -6.505 |
| N#Cc1ccc(NC(=NCc2cccnc2)Nc2ccc(-c3ccccc3)cc2)c(O)c1 [TCMDC-140208] | -10.63 |
| Cc1sc(C)c(CNCCCNc2cc(=O)c3ccccc3[nH]2)c1Br [TCMDC-140765] | -54.98 |
| CCNc1cc(C(=O)N[C@@H](Cc2cccc(F)c2)[C@H](O)CNC(C)CCCC(C)C)cc(N2CCCCS2(=O)=O)c1 (stereo partly drawn) [TCMDC-135307] | 42.64 |
| Cn1nc(-c2ccc(NC(=O)Nc3cc(C(F)(F)F)ccc3F)cc2)c2cnc(NCCCCN3CCCC3)nc21 [TCMDC-141585] | 81.15 |
| Cc1ccc([S+]([O-])Cc2ccc(Cl)cc2)cc1 (stereo not drawn) [TCMDC-131393] | 8.887 |
| Cc1ccc2nc(C)n(C3CCN(C(=O)Cc4ccc(F)c(F)c4)CC3)c2c1 [TCMDC-124793] | 84.63 |
| O=C(C=Cc1ccc(Cl)c(Cl)c1)NCCCCCN1CCC(CCNC(=O)/C=C/c2ccccc2)CC1 [TCMDC-139566] | 81.69 |
| O=C(Nc1cccc(CN2CCCN(CC3CCCCC3)CC2)c1)c1ccc(Cl)c(Cl)c1 [TCMDC-141818] | -34.63 |
| CCN(CC)CCOc1ccc(N(Cc2ccc(C(C)(C)C)cc2)C(=O)c2ccc(Cc3ccccc3)cc2)cc1OC [TCMDC-140667] | 103.5 |
| N=C(N)Nc1ccc(Cc2ccc(NC(=N)N)cc2)cc1 [TCMDC-137917] | -14.93 |
| COc1cccc(CCNCCCCCCNCCc2ccc(Cl)cc2)c1 [TCMDC-131284] | 113.2 |
| CC(C)c1ccc(NC(=O)c2ccc(NCCCN(C)Cc3ccccc3)c([N+](=O)[O-])c2)cc1 [TCMDC-125687] | -12.67 |
| Fc1ccc(OC2CN(c3nccc(NCc4ccccc4Cl)n3)C2)cc1 [TCMDC-135110] | 91.97 |
| CC(C)(C)c1cc(CN2CCN(Cc3ccccc3)CC2)cc(C(C)(C)C)c1O [TCMDC-125537] | -7.705 |
| COc1cccc(Nc2c(C(N)=O)cnc3ccc(-c4ccccc4)cc23)c1 [TCMDC-135227] | 39.19 |
| O=C(c1ccc([N+](=O)[O-])o1)N1CCN(c2nc3c(F)cc(F)cc3s2)CC1 [TCMDC-125149] | 102.2 |
| FC(F)(F)c1ccc2[nH]c(-c3ccc(-c4ccc(CNCC5CCCO5)cc4)s3)nc2c1.O=C(O)C(F)(F)F (stereo not drawn) [TCMDC-133092] | -19.94 |
| CS(=O)(=O)NCCCNCc1ccc(-c2cccc(-c3nc4ccc(C(F)(F)F)cc4[nH]3)c2)cc1 [TCMDC-133087] | 6.297 |
